Screens (PubChem)
An excerpt weighted towards active compounds, which were near 2.4% of everything screened.
WRN helicase inh – blocks human WRN helicase | Q14191 | WRN helicase unwinding, fluorescent forked duplex, kinetic | Potency, µM (doses to about 114 µM), most hits filed as inhibitors | 360,000 compounds, 0.46% hits; also: nearly all actives have a fitted effect of over 55% in size
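Screening of the MLSMR collection measured strand separation of a quenched forked DNA duplex (100 nM) by 20 nM WRN with 2 mM ATP, all final. Compounds were preincubated with enzyme 15 min at room temperature.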
Pol kappa inh – inhibitors of human DNA polymerase kappa; 400,000 compounds, 0.53% hits; AID 588579; purified Pol kappa, fluorescent DNA synthesis assay, 10 min; Potency, µM (series often up to 107 µM), hits mostly inhibitors
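50 nM final substrate added after 15 min RT preincubation of 10 nM Pol kappa with compound; fluorescence read at 0 and 10 min.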
POLH inh – DNA polymerase eta (human) inhibition | 390,000 compounds, 1.2% hits | Potency, µM (doses to about 114 µM), most hits filed as inhibitors | recombinant Pol eta, fluorescent DNA replication assay | AID 588591 | Q9Y253
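Pol eta (10 nM) was preincubated with compounds for 15 min at room temperature, after which fluorescent replication substrate (50 nM final) was added to start the reaction. Fluorescence was read kinetically at 0 and 10 min.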
Pol beta inh – blocks human DNA polymerase beta activity; Pol beta primer extension/strand displacement, fluorescence kinetic; Potency, µM (top dose mostly 114 µM), actives largely listed as inhibitors; 340,000 compounds, 1.3% hits; AID 485314; P06746
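Values derive from four-parameter Hill fits of normalized kinetic data: reads at 0 and 10 min following addition of 50 nM substrate to 10 nM Pol beta preincubated 15 min with compound.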
Pol iota inh – DNA polymerase iota (human) inhibition | Q9UNA4 | Potency, µM (top dose mostly 115 µM), usual class: inhibitors | 390,000 compounds, 1% hits | Pol iota fluorescent replication assay, 10 min | AID 588590
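Fluorescent replication assay read twice, at 0 min and 10 min after adding 50 nM (final) substrate. Enzyme (10 nM) and compounds were first incubated 15 min at room temperature; enzyme-free buffer wells were negative controls.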
FEN1 inhibitor – blocks human flap endonuclease 1; P39748; Recombinant FEN1 flap cleavage, fluorescence, 15 min; Potency, µM (highest dose often 114 µM), actives largely listed as inhibitors; 390,000 compounds, 0.35% hits; also: nearly all actives have a fitted effect of over 65% in size
Target sequence (P39748 whole entry, looked up): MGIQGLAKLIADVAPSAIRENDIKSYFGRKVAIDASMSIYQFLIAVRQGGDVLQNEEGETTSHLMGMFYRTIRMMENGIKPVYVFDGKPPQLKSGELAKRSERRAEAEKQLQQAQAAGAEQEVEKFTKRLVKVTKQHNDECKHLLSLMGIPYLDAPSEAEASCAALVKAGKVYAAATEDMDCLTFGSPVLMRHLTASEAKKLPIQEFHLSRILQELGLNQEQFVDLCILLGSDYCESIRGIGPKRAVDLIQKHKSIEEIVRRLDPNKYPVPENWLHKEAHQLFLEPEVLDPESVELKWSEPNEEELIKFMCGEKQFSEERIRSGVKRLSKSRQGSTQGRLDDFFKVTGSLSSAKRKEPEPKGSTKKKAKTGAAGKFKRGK
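Compounds are tested as a concentration series against 10 nM FEN1; after a 15 min room-temperature preincubation, 50 nM substrate starts cleavage, with plate reads at 0 and 15 min. Normalized responses are fitted by a Hill equation.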
Each line names hits and unclear results; the compound was inactive in the other large screens. Calls follow the shape of the dose curve; as a rule, active = well fitted curve in the direction sought with a large enough effect; inconclusive = small, poorly fitted or top-dose-only effect, or another doubt; inactive = no such curve, though single readings can be large; an effect the other way counts as inactive or inconclusive.

CC[n+]1c(/C=C/Nc2ccccc2)sc2ccccc21	Pol iota inh inconclusive
O=c1[nH]c2cc3c(cc2cc1CN(Cc1cccs1)Cc1nnnn1Cc1ccco1)OCCO3	WRN helicase inh inconclusive, Pol kappa inh 25µM, POLH inh 18µM, Pol beta inh 32µM, Pol iota inh inconclusive
O=S(=O)(O)c1ccc2c(c1)-c1nc-2nc2[nH]c(nc3nc(nc4[nH]c(n1)c1ccc(S(=O)(=O)O)cc41)-c1ccc(S(=O)(=O)O)cc1-3)c1ccc(S(=O)(=O)O)cc21	none (no result: WRN helicase inh, POLH inh, Pol beta inh, Pol iota inh, FEN1 inhibitor)
Cc1ccc(CNC(=O)c2ccc(CSCc3ccccc3C)o2)cc1	Pol iota inh inconclusive (no result: WRN helicase inh)
Cc1ccc(CNC(=O)C(=O)Nc2c3c(nn2-c2ccc(F)cc2)CSC3)cc1	Pol beta inh inconclusive (no result: WRN helicase inh)
O=C(O)CCC(=O)Nc1ccccc1N1CCOCC1	none
CCCCC[C@@H](/C=C/C1C(=O)C=C[C@H]1C/C=C\CCCC(=O)O)OC(C)=O (some centres not stated)	POLH inh 44.7µM, Pol iota inh inconclusive (no result: Pol beta inh)
Cc1cccc(C(=O)NCC(=O)OCC(=O)c2ccc3ccccc3c2)c1	none (no result: WRN helicase inh, POLH inh, Pol beta inh)
CNC(=O)c1cc(-c2cccs2)on1	none (no result: WRN helicase inh, POLH inh, Pol beta inh)
CC(C)C(NC(=O)OCc1ccccc1)C(=O)OCC(=O)NC1CC1 (configuration not stated)	none
Cc1ccc(NC(=O)C2CCN(S(=O)(=O)c3ccc4c(c3)NC(=O)C(C)S4)CC2)c(Cl)c1 (configuration not stated)	Pol beta inh inconclusive, Pol iota inh 16µM
NC(=O)N/N=C/c1c(O)ccc2oc3c(c12)CCCC3	none
CCCN1CNc2c(c(=O)[nH]c(=S)n2CCc2cc(Cl)ccc2Cl)C1	none (no result: WRN helicase inh, POLH inh, Pol beta inh)
CCCCCCCCN=C(N)c1ccc(C(=O)OCC2CCCCC2)cc1	none (no result: WRN helicase inh, POLH inh, Pol beta inh, Pol iota inh, FEN1 inhibitor)
O=C(N/N=C/c1ccc([N+](=O)[O-])o1)c1cn(-c2ccccc2)nc1-c1ccc(Cl)cc1	Pol beta inh inconclusive
COc1cccc(CNC(=O)c2ccc(-n3c(C)cc4c3CCCC4)cc2)c1	none (no result: WRN helicase inh)
CCc1ccc2[nH]c(=O)c(CN(Cc3ccccc3)Cc3nnnn3Cc3ccco3)cc2c1	Pol iota inh inconclusive
CC1=NN(c2ccc(Cl)c(C(=O)O)c2)C(=O)C1	WRN helicase inh inconclusive, POLH inh 22µM, Pol beta inh inconclusive, Pol iota inh 1.1µM, FEN1 inhibitor inconclusive
Cc1ccc(NC(=O)CN(C)C(=O)c2cccc(S(=O)(=O)NCc3ccco3)c2)cc1	Pol kappa inh inconclusive, POLH inh inconclusive, Pol iota inh 56.2µM (no result: Pol beta inh)
O=C1CCN(CCc2ccccc2)CCN1C(CSc1ccc(Br)cc1)Cc1ccccc1 (configuration not stated)	Pol iota inh inconclusive (no result: WRN helicase inh, POLH inh, Pol beta inh)
CC1=NN(c2cc(Cl)c(S(=O)(=O)O)cc2Cl)C(=O)C1	Pol kappa inh inconclusive, POLH inh 22µM, Pol iota inh inconclusive (no result: Pol beta inh)
Cc1ccc(NC(=O)CN2C(=O)N/C(=C/c3cc(C)n(-c4cccc(C(=O)O)c4)c3C)C2=O)cc1	WRN helicase inh inconclusive, Pol kappa inh inconclusive, POLH inh 20µM, Pol beta inh 10µM, Pol iota inh 44.7µM
CCCC[n+]1c(/C=C/c2ccc(N(C)C)cc2)sc2ccccc21	Pol kappa inh inconclusive, Pol iota inh 50µM, FEN1 inhibitor 50µM (no result: WRN helicase inh, POLH inh, Pol beta inh)
CCOc1cc(/C=C(/C#N)c2nc3ccccc3[nH]2)ccc1Oc1ccc([N+](=O)[O-])cn1	Pol beta inh inconclusive
CC(=O)c1ccc(S(=O)(=O)N2CCN(C(C)=O)CC2)cc1	POLH inh 22.4µM
CCc1ccc2c(c1)c(=O)c(C(=O)c1ccccc1)cn2CC(=O)Nc1ccc(C)c(Cl)c1	POLH inh inconclusive, Pol beta inh 2.8µM (no result: WRN helicase inh)
Cc1ccc(/C=N\NC(=O)Cc2cccn2C)o1	Pol iota inh 79.4µM
CN1CCN(c2oc(-c3ccc(OCc4ccc(Cl)cc4)cc3)nc2C#N)CC1	none (no result: WRN helicase inh, POLH inh, Pol beta inh)
CCOC(=O)c1sc(N)c(C(=O)OCC)c1COC(=O)C1CC(=O)N(Cc2ccco2)C1 (configuration not stated)	none
O=S(=O)(c1ccc(OC(F)(F)F)cc1)N1CCN(c2nc(-c3ccccc3)nc3ccccc23)CC1	Pol iota inh inconclusive (no result: WRN helicase inh, POLH inh, Pol beta inh)
O=C(Nc1ccc(S(=O)(=O)Nc2nccs2)cc1)c1cccc(N2C(=O)c3ccccc3C2=O)c1	Pol kappa inh inconclusive, POLH inh 50.1µM, Pol iota inh 70.8µM, FEN1 inhibitor inconclusive
COc1cc(CNc2ccc(O)cc2)cc(Br)c1OCc1ccccc1F	WRN helicase inh inconclusive, Pol iota inh 28.2µM
